Data as given in PubChem BioAssay (NCI).
About 83,000 compounds went through this panel and 20% of them were active in at least one assay; those are over-represented in the sample as a whole.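 Cells were grown in 96-well plates and exposed to the test compound at a single concentration for 48 hours; results are reported as percent growth, with values below 10 considered active.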 Calls of active or inactive are those of the source.

Assays:
Assay in all cases: NCI-60 one-dose screen, 48 h (100 = growth as untreated, 0 = no growth, -100 = all killed)
Settings in all cases: 10 µM unless noted
[1] = tested on: NCI-H23 lung
[2] = tested on: NCI-H322M lung
[3] = tested on: HOP-62 NSCLC
[4] = tested on: NCI-H460 lung
[5] = tested on: HOP-92 NSCLC
[6] = tested on: NCI-H522 lung
[7] = tested on: A549/ATCC NSCLC
[8] = tested on: 786-0 renal
[9] = tested on: COLO 205 colon
[10] = tested on: DU-145 prostate
[11] = tested on: K-562 leukemia
[12] = tested on: MALME-3M melanoma
[13] = tested on: MDA-MB-231 breast
[14] = tested on: RXF 393 renal
[15] = tested on: SF-268 CNS
[16] = tested on: SF-295 CNS
[17] = tested on: SF-539 CNS
[18] = tested on: UACC-257 melanoma
[19] = tested on: M14 melanoma
[20] = tested on: NCI-H226 lung

Measured: growth

COc1ccc(NC(=O)Cn2c(/C=C/c3cccc(OC)c3)nc3ccccc3c2=O)cc1
active: [3] -11.5% | [5] 3.74% | [8] -70.7% | [13] -30.3% | [14] -31.9% | [17] -45.7%
inactive: [1] 40.8% | [2] 42.3% | [4] 15.2% | [6] 27.3% | [7] 12.8% | [9] 71.6% | [10] 74.3% | [11] 84% | [12] 62.7% | [15] 66.1% | [16] 34.6% | [18] 81.1% | [19] 61.2%

COc1ccc(-c2cc(C)nc3[nH]c(=O)sc23)cc1
inactive: [1] 74.3% | [2] 68.4% | [3] 44.9% | [4] 52.4% | [5] 16.3% | [7] 52.8% | [9] 119% | [10] 67.3% | [11] 62.5% | [12] 95.2% | [13] 34.6% | [14] 57% | [15] 69.4% | [16] 45.7% | [17] 49.5% | [18] 95.3% | [19] 98.5%
active: [8] 0.453%

O=c1c(-c2nc(-c3ccccc3)c(-c3ccccc3)[nH]2)coc2ccc(F)cc12
inactive: [20] 65.1% | [2] 73.1% | [3] 70.1% | [4] 19% | [5] 88.1% | [6] 71.7% | [7] 40% | [8] 87.2% | [9] 53% | [10] 46.1% | [11] 32.5% | [12] 52% | [13] 64% | [14] 92.3% | [15] 64% | [16] 71.5% | [17] 70.9% | [18] 77.6% | [19] 53.3%

COC(=O)c1cc(C(=O)CBr)n2c1ccc1c3ccccc3ccc12
inactive: [20] 53.4% | [2] 82.8% | [3] 48.9% | [4] 39.4% | [5] 53.2% | [6] 59.1% | [7] 31.3% | [8] 52.1% | [9] 38.7% | [10] 69.3% | [11] 43% | [12] 51.2% | [13] 69.8% | [14] 67% | [15] 74.7% | [16] 37.2% | [17] 43.6% | [18] 82.6%

C[C@@H]1[C@H]2C[C@@H](C[C@H]1NCc1nc3ccccc3n1C1CCCCCC1)C2(C)C
inactive: [20] 57.2% | [2] 95.4% | [3] 88.3% | [4] 56.3% | [5] 28.9% | [6] 22.9% | [7] 71.8% | [8] 63.4% | [9] 58.7% | [10] 88.3% | [11] 24.1% | [12] 51.4% | [13] 77.8% | [14] 19% | [15] 75.6% | [16] 57.6% | [17] 77.1% | [18] 64.7% | [19] 61%

COc1c(F)ccc(C(=O)Nc2ccc3nc(NC(=O)C4CCCN(S(=O)(=O)c5ccc(C(C)(C)C)cc5)C4)sc3c2)c1F (centres undefined)
inactive: [20] 64.1% | [2] 80.3% | [3] 88.9% | [4] 57.3% | [6] 66.7% | [7] 64.1% | [8] 56% | [9] 80.9% | [10] 79.5% | [11] 26.5% | [12] 77.3% | [13] 47% | [14] 14.9% | [15] 68.5% | [16] 78.3% | [17] 74% | [18] 69.3%
active: [5] 6.58%

C[C@@H]1CN(c2ccc3ncc(C#Cc4cncc(C(=O)Nc5ccc(CN6CCN(C)CC6)c(C(F)(F)F)c5)c4)n3n2)C[C@@H](C)O1
active: [20] -86.3% | [2] -78.9% | [3] -59.8% | [4] -80% | [5] -87.7% | [6] -73.3% | [7] -59% | [8] -95.9% | [9] -77.7% | [10] -85.7% | [11] -28.1% | [12] -97.5% | [13] -93.1% | [14] -96.1% | [15] -56.2% | [16] -100% | [17] -100% | [18] -86.6% | [19] -94%

COc1ccc(-c2cc(C(=O)N=Nc3c(O)[nH]c4ccc(Cl)cc34)c3ccccc3n2)cc1OC
inactive: [20] 89.5% | [2] 102% | [3] 123% | [4] 111% | [5] 121% | [6] 106% | [7] 111% | [8] 106% | [9] 125% | [10] 126% | [11] 109% | [12] 105% | [13] 90.9% | [14] 104% | [15] 118% | [16] 101% | [17] 101% | [18] 115% | [19] 89.2%
